# Experimental data as given in PubChem BioAssay (NCATS).
# Records with an inconclusive call do not appear. Calls of active or inactive are those of the source. Calls follow the shape of the dose curve; as a rule, active = well fitted inhibition curve with a large enough effect; inconclusive = small, poorly fitted or top-dose-only effect; inactive = flat fitted curve, though single readings scatter.
# System: Zika virus NS2B-NS3 protease
# Assay: Primary screen GU AMC qHTS for Zika virus inhibitors (AID 1347154); also: nearly all actives have a fitted effect of over 70% in size;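 as to activity change, negative = inhibition: 0% = no-inhibitor control and -100% = no-enzyme control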
# Details: Zika NS2B-NS3 unlinked protease, AMC fluorogenic substrate; series mostly up to 54.1 µM; activity change, negative = inhibition: at the top concentration
# Procedure, shortened: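 Fluorogenic AMC-substrate cleavage by noncovalent NS2B-NS3 protease complex (25 nM, pH 8.0 Tris buffer with Tween 20) followed for 15 minutes at room temperature (~20% conversion). Percent inhibition from ex340/em450 signal change, fitted by 4-parameter Hill equation.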
# Potency is read from the fitted curve at half-maximal effect.
SMILES,"activity change, negative = inhibition",Potency
CCOC(=O)[C@H](CCc1ccccc1)N[C@@H](C)C(=O)N(CC(=O)O)C1Cc2ccccc2C1,-8.87% (inactive),
O=S(=O)(O)c1ccc2nc(-c3ccccc3)[nH]c2c1,-11.1% (inactive),
Cc1ccc(/C=N/n2c(-c3ccccc3)csc2=S)cc1,-8.26% (inactive),
C#Cc1ccc(-c2ccccc2F)cc1,-4.95% (inactive),
CCOC(=O)C(O)c1ccccc1 (stereo not drawn),0.857% (inactive),
C[C@@H](O[C@H]1OCCN(Cc2n[nH]c(=O)[nH]2)[C@H]1c1ccc(F)cc1)c1cc(C(F)(F)F)cc(C(F)(F)F)c1,-23.2% (inactive),
CCCc1ccc(OCC(=O)N2CCN(C(=O)COc3ccc(CCC)cc3OC)CC2)c(OC)c1,-4.08% (inactive),
NCC[C@H](O)C(=O)N[C@@H]1C[C@H](N)[C@@H](O[C@H]2O[C@H](CN)[C@@H](O)[C@H](O)[C@@H]2O)[C@H](O)[C@@H]1O[C@H]1O[C@H](CO)[C@@H](O)[C@H](N)[C@@H]1O,-0.909% [at 0.59 µM] (inactive),
Nc1ncnc2c1ncn2Cc1c(F)cccc1Cl,-3.98% (inactive),
Oc1ccccc1-c1nnco1,-10.8% (inactive),
O=C(OCC(COC(=O)c1cccnc1)(COC(=O)c1cccnc1)COC(=O)c1cccnc1)c1cccnc1,-2.77% (inactive),
CN1Cc2cc(C(=O)N3CCC(C4CCNCC4)CC3)ccc2N[C@@H](CC(=O)O)C1=O,-7.09% (inactive),
C#CC(C)(CC)OC(=O)c1ccccc1C(=O)O (stereo not drawn),-3.84% (inactive),
CCOC(=O)N1CCC(Nc2ccc(Cl)cc2N)CC1,-18.6% (inactive),
O=C(CCCl)NCc1ccccc1,0.897% (inactive),
O=C(O)CCC(=O)OC[C@@H](NC(=O)C(Cl)Cl)[C@H](O)c1ccc([N+](=O)[O-])cc1,-3.41% (inactive),
O=C(NO)c1ccccc1,-0.674% [at 104 µM] (inactive),
Cc1coc2ccccc2c1=O,-1.28% (inactive),
OC(CCCN1CCCCC1)(c1ccccc1)c1ccccc1,2.65% (inactive),

SMILES,"activity change, negative = inhibition",Potency
CCOc1ccc(NS(=O)(=O)c2ccc(N)cc2)nn1,0.388% (inactive),
Nc1nc(=O)n([C@@H]2O[C@H](CO)[C@@H](O)[C@@H]2F)cc1I,2.97% (inactive),
CCCCCCn1c(=O)c2c(ncn2C)n(C)c1=O,5.34% (inactive),
Nc1ccc(O)cc1,-3.26% (inactive),
CC(C)(C)NCC(O)COc1ccccc1OCC1CCCO1 (stereo not drawn),-6.03% (inactive),
N#CC1(c2ccc(F)cc2)CCC(=O)CC1,5.53% (inactive),
CCCCCCCCCCCCCCCCCCN(C)C,-11.6% (inactive),
O=C(Nc1ccc(Cl)cc1)Nc1ccc(Cl)c(Cl)c1,0.406% (inactive),
Nc1cccc2c(N)cccc12,,36.9 µM (active)
CC1(C)O[C@@H]2C[C@H]3[C@@H]4CCC5=CC(=O)C=C[C@]5(C)[C@@]4(F)[C@@H](O)C[C@]3(C)[C@]2(C(=O)CO)O1,2.36% (inactive),
NS(=O)(=O)c1cc2c(cc1Cl)CN(C1CCCCC1)C2=O,-7.03% (inactive),
CC(C)C[C@@H]1[C@H](c2ccccc2)OC(=O)N1CCCN1CCCCCC1,-0.466% (inactive),
COc1cc2c(cc1OC)CN(C(=O)[C@H](C)N[C@@H](CCc1ccccc1)C(=O)O)[C@H](C(=O)O)C2,-1.93% (inactive),
COc1c(N2C[C@@H]3CCCN[C@@H]3C2)c(F)cc2c(=O)c(C(=O)O)cn(C3CC3)c12,,14.4 µM (active)
COC(=O)c1ccc(NC(C)=O)cc1OC,-4.41% (inactive),
CC(C)(C)c1ccc(C(=O)CCCCl)cc1,3.41% (inactive),
Cc1ccc(-c2ccccc2C#N)cc1,-4.98% (inactive),
CN(C)CCCOC1(Cc2ccccc2)CCCCCC1,1.07% (inactive),
OCCOCCN1CCN(C(c2ccccc2)c2ccc(Cl)cc2)CC1 (stereo not drawn),-10.9% (inactive),
